Results from PubChem BioAssay AID1845225 (National Center for Advancing Translational Sciences (NCATS), 2023).
Records with an inconclusive call do not appear. Unmarked numbers belong to inactive results. Calls come from the whole dose curve; as a rule, active = well fitted curve in the direction sought with a large enough effect; inconclusive = small, poorly fitted or top-dose-only effect, or effect the other way, or another doubt; inactive = no such curve, though single readings can be large or run the other way.

Experiment: Confirmatory redox qHTS assay for identification of artifact compounds.
Conditions: Amplex Red/HRP redox cycling with DTT, fluorescence; series mostly up to 39 µM; redox activity vs DA3003: at the top concentration
Source text: PI: Alexander Tropsha Ph.D. UNC Eshelman School of Pharmacy University of North Carolina, Chapel Hill, North Carolina Hits from high-throughput screening (HTS) of chemical libraries are often false positives due to their interference with the assay detection technology. In response to this problem, we generated the largest publicly available library of chemical liabilities and developed a free webtool to predict HTS artifacts, both of which are described herein. More specifically, we generated, curated, and integrated HTS datasets for thiol reactivity, redox activity, and luciferase (firefly and nano) activity. Using these curated datasets, we developed and validated several Quantitative Structure-Interference Relationship (QSIR) models to predict nuisance behavior. […] These models were employed for virtual profiling of the National Center for Advancing Translational Science's (NCATS) in-house library, and 256 compounds for each assay were selected for the experimental validation of nuisance behavior. The BA for these external predictions ranged from 58 to 78% for compounds within the applicability domains of the models. […] The models developed in this study, along with aggregation models previously developed by our group (SCAM Detective) were implemented in "Liability Predictor," an online tool which may be used as part of chemical library design or for triaging HTS hits. Both the models and the curated datasets are publicly available at https://liability.mml.unc.edu/.
PROTOCOL TABLE SEQUENCE No. (e.g., 1, 2, 3, etc.); […] (e.g., Cells, Incubation, Reagent, etc.); VALUE; DESCRIPTION. 1; Reagent; 3 uL; Amplex Red and HRP mixture. 2; Compounds and control; 16 nL; Kalypsis pin tool (Wako USA) equipped with a 1536-well pin head. 3; Incubation; 15 min. 4; Reagent; 1 uL; […]. 5; Incubation; 30 min. 6; Detection; Fluorescence, ViewLux microplate reader, 525 nm excitation, 598 nm emission. NOTES (numbers refer to Sequence numbers above) 1. 3 uL of a mixture containing Amplex Red (25 uM final concentration) and horseradish peroxidase (HRP; 250 mU/mL final concentration) in assay buffer (HBSS) was dispensed into all wells of a 1536-well assay plate (solid-bottom black plate; Greiner Bio One, Monroe, NC). 2. […] 3. 15 min. incubation at room temperature protected from light. 4. 1 uL of DTT (prepared fresh; final concentration 250 uM) was dispensed for a final assay volume of 4 uL. 5. Plates were centrifuged (121xg, 15 seconds) and incubated for 30 minutes at room temperature protected from light. 6. Samples were read for fluorescence (Ex/Em = 525(20)/598(25) nm) on a ViewLux CCD imager (PerkinElmer). Data were normalized to DMSO (0% activity) and DA3003 (10 uM final concentration; 100% activity) and the resulting percent inhibition data were fitted to a 4-parameter Hill equation using NCATS in-house software.

| Compound | redox activity vs DA3003 |
| --- | --- |
| COc1ccc(N2CC(NC(=O)c3ccco3)CC2=O)cc1 (stereo not given) | -0.833% |
| OC[C@H]1O[C@@H]2O[C@H]3[C@H](O)[C@@H](O)[C@@H](O[C@H]4[C@H](O)[C@@H](O)[C@@H](O[C@H]5[C@H](O)[C@@H](O)[C@@H](O[C@H]6[C@H](O)[C@@H](O)[C@@H](O[C@H]7[C@H](O)[C@@H](O)[C@@H](O[C@H]1[C@H](O)[C@H]2O)O[C@@H]7CO)O[C@@H]6CO)O[C@@H]5CO)O[C@@H]4CO)O[C@@H]3CO | -0.818% |
| FC(F)(F)c1ccccc1-c1nc(NCC23CC4CC(CC(C4)C2)C3)c2ccccc2n1 | 0.743% |
| CC[C@H](C)CCCCC(=O)N[C@@H](CCN)C(=O)N[C@H](C(=O)N[C@@H](CCN)C(=O)N[C@H]1CCNC(=O)[C@@H]([C@H](C)O)NC(=O)[C@H](CCN)NC(=O)[C@H](CCN)NC(=O)[C@H](CC(C)C)NC(=O)[C@@H](CC(C)C)NC(=O)[C@H](CCN)NC1=O)[C@@H](C)O | -1.18% [at 13.1 µM] |
| COc1ccccc1CNC(=O)CCC(=O)N1Cc2ccccc2Oc2ncccc21 | 3.23% |
| CCOc1ccc2nc(N3CCC(C(=O)Nc4ccc(Br)cc4F)CC3)sc2c1 | 0.802% |
| Cc1ccc(C)c(NC(=O)CN2CCCN(Cc3cccc(Cl)c3)S2(=O)=O)c1 | 3.81% |
| COc1cccc(-c2nc3cc(NC(=O)c4cccnc4)ccc3o2)c1 | 6.77% [at 78.4 µM] |
| CC1=C(/C=C/C(C)=C/C=C/C(C)=C\C(=O)O)C(C)(C)CCC1 | 18.1% |
| COc1ccc(Cn2c(SCc3ccc(C(=O)NC4CCCCC4)cc3)nc3ccncc32)cc1 | 0.423% |
| COc1ccc(CCNC(=O)c2cc(=O)[nH]c3ccc(S(=O)(=O)N4CCCCC4)cc23)cc1OC | 3.88% |
| CCOC(=O)c1c(C)[nH]c(CCC(=O)NCCCN2CCN(c3ccc(F)cc3)CC2)c1C | 9.99% |
| COc1cc2c(NC3CCN(C)CC3)nc(N3CCN(C)CC3)nc2cc1OCCCN(C)C | 13.1% |
| CCOc1ccc(C(=O)N2CCC(c3nc(-c4ccc(S(=O)(=O)N5CCCC5)cc4)no3)CC2)cc1 | 7.69% |
| O=C(NCCC1=CCCCC1)c1ccc2c(c1)N(Cc1cccc(Cl)c1)C(=O)c1ccccc1S2=O (stereo not given) | 0.652% |
| CC(N)(C(=O)O)c1ccc(S(=O)(=O)O)cc1 (stereo not given) | -0.72% |
| COc1ccc(NC(=O)Nc2cccc(-c3noc(C)n3)c2)cc1 | -0.638% |
| COc1ccc(N2CCN(Cc3cc(=O)oc4ccc(OC)cc34)CC2)cc1 | 3.17% |
| O=S(=O)(c1ccc(Cl)cc1)N1CCC(c2ccncc2)CC1 | -0.214% |
| COc1cc2c(NC3CCN(C)CC3)nc(N3CCN(C)CC3)nc2cc1OCCOCCN(C)C | 10.7% |

| Compound | redox activity vs DA3003 |
| --- | --- |
| CC(C)C[C@H](N)C(=O)N[C@H](C(=O)N[C@H](C(=O)N[C@@H](Cc1ccc(O)cc1)C(=O)N1CCC[C@H]1C(=O)N[C@@H](Cc1c[nH]c2ccccc12)C(=O)N[C@H](C(=O)N[C@@H](CCC(N)=O)C(=O)N[C@@H](CCCN=C(N)N)C(=O)O)[C@@H](C)O)C(C)C)C(C)C | -0.687% [at 4.35 µM] |
| Cc1ccc(C)c(C(=O)N2CCC(c3nc4c(nnn4Cc4ccccc4)c(=O)[nH]3)CC2)c1 | 4.18% |
| COC(=O)c1c(SC)nc2ccccc2c1OCc1ccc(Br)cc1 | -2.29% |
| Cc1ccccc1S(=O)(=O)Nc1cnccc1C(=O)Nc1nc(-c2ccccc2)cs1 | 3.48% |
| Cc1cc(NC(=O)c2ccc([S+](=O)([O-])NCc3ccc(Cl)c(Cl)c3)cc2)no1 | -1.65% |
| Cc1cc(C)cc(NC(=O)CSc2cc(C)[nH]c(=O)n2)c1 | 0.365% |
| CCCCCCCCOc1ccc(C(=O)O)cc1 | 3.88% |
| O=C(Nc1ccc(C(F)(F)F)cc1)C1(c2cccs2)CCOCC1 | 1.08% |
| Clc1ccccc1CNc1ncnc2nc[nH]c12 | -1.1% |
| O=C1c2oc3ccc(F)cc3c(=O)c2C(c2cccc([N+](=O)[O-])c2)N1CCCN1CCOCC1 (stereo not given) | 18.1% |
| CCOC(=O)Cc1cccc(-c2cc(CCCCCCc3ccc(O[C@H]4O[C@H](COC(C)=O)[C@@H](OC(C)=O)[C@H](OC(C)=O)[C@@H]4OC(C)=O)c(-c4cccc(CC(=O)OCC)c4)c3)ccc2O[C@H]2O[C@H](COC(C)=O)[C@@H](OC(C)=O)[C@H](OC(C)=O)[C@@H]2OC(C)=O)c1 | 0.744% |
| Cc1nc(S(=O)(=O)N2CCN(c3ccccc3F)CC2)cn1C | 0.568% |
| COc1ccc(NC(=O)C(Cc2ccccc2)n2cccc2)c(OC)c1 (stereo not given) | -0.936% |
| C[C@@H]1CC2C3CCC4=CC(=O)C=C[C@]4(C)[C@@]3(F)C(O)C[C@]2(C)[C@@]1(O)C(=O)COC(=O)c1cccc(S(=O)(=O)O)c1 (stereo not given in full) | 5.29% |
| O=C(Nc1cccc(Br)c1)N1CCC(CN2CCCCC2)CC1 | 0.0864% |
| CC(C)=CCC/C(C)=C/C=O | 7.02% [at 78.4 µM] |
| O=C(Nc1ccc(Cl)cc1)N1CCC(c2ccccc2)C1 (stereo not given) | -0.731% |
| O=C(Cn1nc2c(cc1=O)CCCC2)Nc1ccc(F)cc1F | -0.537% |
| O=S(=O)(c1cc(Br)c(Br)s1)N1CCN(c2ccccc2)CC1 | -0.713% |
| CC1(C)CC(=O)c2cc(C(=O)NCCc3ccccc3)c(=O)[nH]c2C1 | 0.176% |
